Results filed as inconclusive are left out. The source made the active and inactive calls. How the source made its calls: active means hit-call score of the fitted dose curve at least 0.9, where 1 is the maximum; inactive means score below 0.9.
read-out: ABC Transporter (ABCB11), ABCB11 (gene 8647); assay: CLD_ABCB11_24hr: CellzDirect (CLD) Gene Expression Assay for ABC Transporter (ABCB11) at 48 hours (AID 2283674)
Method: CLD_24hr is a cell-based, multiplexed-readout assay that uses hepatocyte, a human liver primary cell, with measurements taken at 24 hours after chemical dosing in a 96-well plate.CLD_ABCB11_24hr is one of 16 assay component(s) measured or calculated from the CLD_24hr assay. It is designed to make measurements of mRNA induction, a form of inducible reporter, as detected with chemiluminescence signals by Quantitative Nuclease Protection Assay (qNPA) technology.Data from the assay component CLD_ABCB11_24hr was analyzed at the endpoint, CLD_ABCB11_24hr, in the positive analysis fitting direction relative to DMSO as the negative control and baseline of activity. Using a type of inducible reporter, gain-of-signal activity can be used to understand changes in the reporter gene as they relate to the gene ABCB11. Furthermore, this assay endpoint can be referred to as a primary readout. To generalize the intended target to other relatable targets, this assay endpoint is annotated to the transporter intended target family, where subfamily is ABC transporter.
Human hepatocyte cultures were treated daily for two consecutive days with fresh dosing solutions containing appropriate concentrations of the 320 ToxCast chemicals (chemical identities were blinded to CellzDirect and other ToxCast collaborators), vehicle control (0.2% DMSO), and positive control inducers as summarized in Table 1. Due to the large number of treatment groups and chemicals examined, the ToxCast chemicals were divided into two groups (spanning two independent cultures of hepatocytes from separate donor preparations (Hu778: ToxCast plates 1 and 2; Hu776: ToxCast plates 3 and 4). Each preparation of human hepatocyte cultures was treated with respective vehicle control, medium only control, set of six positive controls/reference chemicals for the five hepatic receptor pathways, and a subset of eight of the ToxCast chemicals (indoxacarb, pyrithiobac-sodium, norflurazon, cyhalofop-butyl, methomyl, thiram, acetochlor, and propiconazole). These replicate data, coupled with internal replicates designed within the blinded ToxCast chemical library, provided additional data to evaluate interindividual differences between hepatocyte preparations and their potential impact on chemical profiles.Cell morphology and integrity were evaluated using phase-contrast microscopy as an indicator of hepatocyte cell health (Tyson & Green, 1987). Cultures for each treatment group (i.e., media, vehicle [0.2% DMSO], positive control inducers [multiple concentrations], and the ToxCast chemicals [multiple concentrations]) were observed and cell morphology was assessed relative to vehicle control cultures at each harvest time point (0, 6, 24, or 48 h). […] Images were evaluated at the conclusion of the study to assess changes in cell integrity and account for the effects of chemical exposure on uncharacteristic changes in concentration-dependent gene expression profiles. The results from these determinations of apparent cytotoxicity were annotated (yes/no) alongside the corresponding qNPA data for reference.At the conclusion of each treatment period, hepatocyte cultures (96-well) were washed with 1 volume of HBSS, lysed by addition of 25 ul ArrayPlate lysis buffer (HTG, Tucson, AZ), and 70 ul/well of Denaturation Oil, denatured by incubation at 95C for 10 min, and frozen at approximately -70C until analysis by nuclease protection assay (qNPA) (Roberts et al., 2007). For qNPA analysis, cell lysates were thawed at 50C for approximately 30 min, qNPA probes were added, and samples were incubated at 95C for 10 min to begin the detection process by denaturing the target RNA, dissociating the duplexes and secondary structure hybridization. At the conclusion of the hybridization period, S1 nuclease reagent was added to each sample to digest all nonprotected nucleotides at 50C for 60-90 min. […]

Row | SMILES | AC50 | outcome
1 | CCc1nn(C)c(C(=O)NCc2ccc(C(C)(C)C)cc2)c1Cl | 34.8 µM (active) | –
2 | CCCCOC(=O)c1ccccc1C(=O)OCCCC | – | inactive
3 | COP(=S)(OC)Oc1nc(Cl)c(Cl)cc1Cl | – | inactive
4 | CCCCC(CC)COC(=O)c1ccccc1C(=O)OCC(CC)CCCC (stereo unspecified) | – | inactive
5 | COC(=O)c1ccccc1C(=O)OC | – | inactive
6 | CCCN(CCC)c1c([N+](=O)[O-])cc(S(N)(=O)=O)cc1[N+](=O)[O-] | – | inactive
7 | CC(C)(C)c1ccc(CSc2cnn(C(C)(C)C)c(=O)c2Cl)cc1 | – | inactive
8 | COC(=O)C(C)Oc1ccc(Oc2ccc(Cl)cc2Cl)cc1 (stereo unspecified) | – | inactive
9 | C=CC1(C)OC(=O)N(c2cc(Cl)cc(Cl)c2)C1=O (stereo unspecified) | – | inactive
10 | CN(C)C(=S)SSC(=S)N(C)C | – | inactive
11 | O=C(O)c1nc(Cl)ccc1Cl | – | inactive
12 | COC(=O)N(OC)c1ccccc1COc1ccn(-c2ccc(Cl)cc2)n1 | 6.18 µM (active) | –
13 | Oc1ccccc1-c1ccccc1 | – | inactive
14 | COc1nc(C)nc(NC(=O)NS(=O)(=O)c2ccccc2Cl)n1 | – | inactive
15 | C#CCOS(=O)OC1CCCCC1Oc1ccc(C(C)(C)C)cc1 (stereo unspecified) | – | inactive
16 | COc1nc(C)nc(NC(=O)NS(=O)(=O)c2ccccc2CCC(F)(F)F)n1 | – | inactive

Reference: PubChem BioAssay (EPA / NIEHS)
